# A selection: hits, their analogues and other compounds. The true share with any hit is near 19%.
# RORgamma inh: qHTS for inhibitors of ROR gamma transcriptional activity | Nuclear receptor ROR-gamma (Mus musculus), P51450 | actives 5.4% (n = 310,000) | Potency, µM (series often up to 53.6 µM), for the others: top-dose activity change, negative = inhibition, most hits filed as inhibitors | Drosophila S2 Gal4-RORgamma UAS-luciferase reporter, 20 h; note: nearly all actives have a fitted effect of over 60% in size
#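 Schneider cells (Drosophila), stable Gal4 DBD–ROR gamma + UAS-luc; 1 hr cmpd preincubation; Cu2+ induction 700 uM final; 20 hr ambient; luminescence.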
# TDP1 cell CPT: qHTS for Inhibitors of human tyrosyl-DNA phosphodiesterase 1 (TDP1): qHTS in cells in presence of CPT. chicken DT40 Tdp1-/-;hTDP1 cells + 20 nM CPT, ATP luminescence, 48 h. Potency, µM (series often up to 46.2 µM), for inactives: at the top dose activity change, negative = growth inhibition, actives largely listed as inhibitors. AID 686979, 2013. actives 12% (n = 420,000); note: nearly all actives have a fitted effect of over 55% in size
#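 Chicken DT40 Tdp1-/- cells complemented with human TDP1, 400 cells/well, exposed to compounds plus 20 nM camptothecin for at least 48 h at 37 C; viability read as ATP content by CellTiter-Glo luminescence.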
# TDP1 cell noCPT: qHTS for Inhibitors of human tyrosyl-DNA phosphodiesterase 1 (TDP1): qHTS in cells in absence of CPT; DT40 Tdp1-/- hTDP1 cells, no CPT, ATP luminescence, 48 h; Potency, µM (series often up to 46.2 µM), inactives show top-dose activity change, negative = growth inhibition, hits mostly inhibitors; actives 15% (n = 420,000); note: nearly all actives have a fitted effect of over 55% in size
#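 Compound effects on proliferation are scored in DT40 Tdp1-/-;hTDP1 cells in the absence of CPT. ATP levels (CellTiter-Glo luminescence) are recorded after a ≥48 hr, 37 °C incubation.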
# TDP1 block: qHTS Assay for Inhibitors of Tyrosyl-DNA Phosphodiesterase (TDP1); Tyrosyl-DNA phosphodiesterase 1 (Homo sapiens), Q9NUW8; actives 0.28% (n = 350,000); recombinant TDP1, AlphaScreen DNA substrate cleavage; Potency, µM (top dose mostly 130 µM), inactives show at the top dose activity change, negative = inhibition, usual class: inhibitors; note: nearly all actives have a fitted effect of over 40% in size
# Target sequence (Q9NUW8 whole entry, looked up): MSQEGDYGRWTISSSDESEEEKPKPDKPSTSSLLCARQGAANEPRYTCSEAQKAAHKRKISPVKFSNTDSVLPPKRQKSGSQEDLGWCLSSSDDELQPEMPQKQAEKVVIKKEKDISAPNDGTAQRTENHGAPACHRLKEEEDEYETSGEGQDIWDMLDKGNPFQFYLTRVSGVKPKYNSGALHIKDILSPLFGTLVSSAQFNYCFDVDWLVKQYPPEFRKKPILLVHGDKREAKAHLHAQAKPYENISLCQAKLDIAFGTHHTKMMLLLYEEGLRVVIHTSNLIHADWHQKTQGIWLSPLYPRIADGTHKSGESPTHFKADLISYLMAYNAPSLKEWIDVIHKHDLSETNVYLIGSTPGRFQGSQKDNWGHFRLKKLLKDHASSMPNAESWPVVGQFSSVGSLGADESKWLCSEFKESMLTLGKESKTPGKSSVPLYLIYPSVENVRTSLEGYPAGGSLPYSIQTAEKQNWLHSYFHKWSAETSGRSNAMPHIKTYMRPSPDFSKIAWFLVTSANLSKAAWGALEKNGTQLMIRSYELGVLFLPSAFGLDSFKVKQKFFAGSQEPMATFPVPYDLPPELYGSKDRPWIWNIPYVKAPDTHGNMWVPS
#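 Signal: AlphaScreen proximity between streptavidin donor and anti-FITC acceptor beads on intact substrate. Reaction: Tdp1 1 nM, substrate 15 nM final, 5 min RT after 15 min compound preincubation.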
# VP16 counter: VP16 counterscreen qHTS for inhibitors of ROR gamma transcriptional activity; Potency, µM (series often up to 53.6 µM), without a hit: top-dose activity, negative = inhibition, hits mostly inhibitors; actives 3.5% (n = 310,000); Drosophila S2 Gal4-VP16 UAS-luciferase, luminescence, 20 h;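 note: Gal4-VP16 expression switched on by copper sulfate through the metallothionein promoter; nearly all actives have a fitted effect of over 50% in size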
# * hit, by the source's call; ? = inconclusive; . = not tested or not shown; [ ] = remark or other dose. Calls come from the whole dose curve; as a rule, active = well fitted curve in the direction sought with a large enough effect; inconclusive = small, poorly fitted or top-dose-only effect, or another doubt; inactive = no such curve, though single readings can be large; an effect the other way counts as inactive or inconclusive. % is set by controls: 0 for no effect and ±100 for the full control effect; potency is the fitted concentration of half-maximal effect.
SMILES,RORgamma inh,TDP1 cell CPT,TDP1 cell noCPT,TDP1 block,VP16 counter
CC(C(=O)N1CCCCC1)n1ncn2cccc2c1=O (stereo not drawn),38%,-3%,6%,4%[56.1 µM],-5%
C=CCn1c(C)cc(C(=O)COC(=O)c2n[nH]c(=O)c3ccccc23)c1C,.,?,?,0%,.
Cc1ccc(-c2csc(NC(=O)CN3CCOCC3)n2)cc1C,35%,?,16µM*,.,1%
CCCSc1ccc([C@@H]2[C@@H]3C(=O)N(C)C(=O)[C@@H]3[C@]3(C(=O)OC)CCCCN23)cc1OC,.,?,23µM*,2%,.
COC(=O)c1ccc(/C=C(\C#N)c2ccccn2)cc1,-10%,?,?,1%,-3%
O=C(NC1CCCc2c1cnn2-c1cc(F)cc(F)c1)c1ccccn1 (stereo not drawn),.,?,-21%,.,.
COc1ccc(NC(=O)C2Cc3ccccc3N2C(=O)c2ccccc2)cc1OC (stereo not drawn),.,-29%,-7%,1%,.
CCCCCCCCO,1%,8%,3%,1%,-2%
COc1cc(OC)c(OC)cc1CNC(=O)c1cccc(S(=O)(=O)N2CCc3ccccc3C2)c1,.,13µM*,8.2µM*,1%,.
Cn1nc(-c2ccccc2)c(CO)c1Oc1cccc(C(F)(F)F)c1,-3%,?,?,5%,-7%
CN1CCN(C(=O)c2ccc(Cl)c(S(=O)(=O)N3CCCCC3)c2)CC1,-22%,-15%,-12%,-5%,-6%
N#CCCN1C(=O)C2(OCCO2)c2ccccc21,7%,-21%,15%,.,7%
Cc1ccc(NC(=S)Nc2ccc3nc(-c4ccccn4)c(-c4ccccn4)nc3c2)cc1C,14µM*,26µM*,?,6%,?
Cc1cccn2c(=O)c3cc(C(=O)NCC4CCCO4)c(=N)n(Cc4cccnc4)c3nc12 (stereo not drawn),-32%,18µM*,26µM*,10%,-2%
O=C(CN1C(=O)NC2(CCc3ccccc32)C1=O)c1ccccc1 (stereo not drawn),0%,1%,7%,4%,7%
COC(=O)C(C(C)C)N(Cc1cc(OC)cc(OC)c1)S(=O)(=O)CCl (stereo not drawn),.,16µM*,21µM*,1%[56.1 µM],.
COc1ccc(S(=O)(=O)N2CCN(C(=O)c3ccccc3Cc3ccccc3)CC2)cc1OC,.,?,23µM*,.,.
CC1(C)C(=O)Nc2ccccc2N1C(=O)Cn1ncc(Cl)c(Cl)c1=O,?,23µM*,23µM*,2%,?
CCOC(=O)[C@]12CCC=C1N(Cc1ccc(Cl)cc1Cl)C(=O)[C@H](CC(=O)NCc1ccccc1)C2,.,?,23µM*,.,.
CCOc1cc(N2CCOCC2)c(OCC)cc1NC(=O)c1c(-c2ccccc2Cl)noc1C,-18%,10µM*,7.3µM*,10%,4%
CCOc1ccc(NC(=O)c2c(Nc3ccc(OC)cc3OC)sc(C(=O)c3ccc(Cl)cc3)c2N)cc1,.,12µM*,13µM*,0%,.
COCCNC(=O)CCc1c(C)nc2c(-c3ccc(F)cc3)c(C)nn2c1C,-14%,-13%,-23%,1%,-2%
CC(C)(C)c1ccc(/C=C/C(=O)Nc2ccncc2)cc1,?,10µM*,7.3µM*,8%,?
COC(=O)[C@@]12C[C@@H](CC(=O)NCc3ccccc3)C(=O)N(Cc3ccc4c(c3)OCO4)C1=CCC(C)(C)C2,.,16µM*,16µM*,.,.
CCN(C(=O)c1nn(-c2ccc(C)cc2)c(=O)c2c1c1ccccc1n2C)c1ccc(F)cc1,.,?,13µM*,5%,.
SMILES,RORgamma inh,TDP1 cell CPT,TDP1 cell noCPT,TDP1 block,VP16 counter
O=[N+]([O-])c1ccc(Cl)c(/C=N/N2CCN(Cc3ccccc3)CC2)c1,14%,-6%,9%,12%,-1%
CCCCn1nnnc1C(c1ccccc1)N1CCN(c2ncccn2)CC1 (stereo not drawn),.,?,21µM*,.,.
CCC(C(=O)NCc1ccc(C)o1)n1nc(C)c2c(C)n(-c3ccccc3)nc2c1=O (stereo not drawn),2%,-13%,-10%,2%,4%
Cc1ccc(NC(=O)CCSc2nnc3ccccn23)cc1,30%,8%,?,0%,-14%
CC(C)Oc1ccc2c(=O)cc(-c3ccccc3)oc2c1,?,.,.,10%[56.1 µM],?
COc1cc2nc(Nc3ccc(F)cc3)nc(N)c2cc1OC,-6%,6.5µM*,4.6µM*,-2%,-4%
COc1ccc(CC(=O)Nc2cccc(-c3ccc4nnc(C)n4n3)c2)cc1OC,-32%,-25%,9.2µM*,0%,5%
CNC(=O)c1c(NC(=O)Cc2coc3ccc(C)cc23)sc2c1CCCC2,.,?,18µM*,-1%,.
CCc1ccccc1NC(=S)NC1CC2CCC(C1)N2Cc1ccc(F)cc1 (stereo not drawn),7.1µM*,?,-20%,5%,?
CN(Cc1ccccc1)S(=O)(=O)c1ccc(F)c(C(=O)Nc2cc(Cl)cc(Cl)c2)c1,.,?,?,5%,.
OCC1(CCOc2ccccc2)CCN(Cc2cccn2-c2ncccn2)CC1,6%,9%,-7%,.,-1%
COC(=O)c1ccc2nc(-c3ccccc3)c(Cc3ccccc3C(F)(F)F)n2c1,.,0%,-17%,.,.
Nc1[nH]n(-c2ccccc2)c(=O)c1N=Nc1ccccc1,4%,?,-28%,11%,-7%
O=C(ONC1=NCCCCC1)c1c(F)cccc1F,?,16µM*,?,12%,-18%
Cc1c(Cl)cccc1NC(=O)COC(=O)C12CC3CC(CC(O)(C3)C1)C2,.,-26%,-1%,1%,.
COc1ccc(N2CCN(C3CCCCC3NS(=O)(=O)c3ccc(Cl)cc3)CC2)cc1 (stereo not drawn),3%,?,?,6%,-5%
CC1CCc2c(sc(NC(=O)CSc3nnc(-c4ccccc4)o3)c2C#N)C1 (stereo not drawn),-36%,?,?,5%,19%
CC(C)(C)C(=O)Nc1ccc2nc(SCc3ccccc3)sc2c1,.,?,21µM*,1%,.

# Compound activity from PubChem BioAssay.
